{"source": "PubChem BioAssay AID1066", "about": "(SRMLSC, 2008)", "note": "The whole screen tested about 190,000 compounds, of which about 790 (0.42%) were called active. The sample as a whole holds a higher share of actives than the screen did. A number with no mark means an inactive call.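 How the source made its calls: active means inhibition above a set limit, the median over all tested compounds plus 3 SD (cut at about 9.5% in these data); inconclusive means no clear call, values can overlap the other calls; inactive means the rest.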"}
{"test_system": "HMG-CoA reductase (Enterococcus faecalis, mvaE)", "assay": "class II HMG-CoA reductase enzyme inhibition – biochemical, Enterococcus faecalis, primary screen (AID 1066);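 further: enzyme runs in reverse so mevalonate oxidation gives rising NADPH absorbance; 0% = complete reaction with DMSO and 100% = background rate lacking mevalonate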", "conditions": "purified E. faecalis HMGR, NADPH absorbance 340 nm kinetic; at 10 µM; hits give high values"}
{"compound": "O=C(COC(=O)c1ccco1)NCc1ccc(Cl)cc1", "inhibition": "-3.08%"}
{"compound": "CC(NC(=O)CSc1nc2c(cc1C#N)CN(C)CC2)c1ccccc1", "note": "(stereo not drawn)", "inhibition": "-4.51%"}
{"compound": "CCCCc1ccc(NC(=S)NCCCN2CCOCC2)cc1", "inhibition": "9.74% (active)"}
{"compound": "O=C(CCC(=O)NNc1nc2ccccc2c2nc(-c3ccccc3)nn12)NCCCN1CCCC1=O", "inhibition": "11.7% (active)"}
{"compound": "CCOc1cc(-c2cc(-c3ccc(OC)cc3)nc(N)c2C#N)ccc1O", "inhibition": "-5.02%"}
{"compound": "O=C(COC(=O)c1cc(=O)[nH]c2ccccc12)Nc1nc(-c2cccc(Br)c2)cs1", "inhibition": "-0.22%"}
{"compound": "CCOC(=O)C1CCN(C(=O)/C=C/c2cc(OC)c(OC)c(OC)c2)CC1", "inhibition": "-1.76%"}
{"compound": "Cc1ccc(C(=O)NCC(=O)O)s1", "inhibition": "-1%"}
{"compound": "C/C(=N/NC(=O)c1ccc(NC(=O)c2ccc(F)cc2)cc1)c1ccccc1", "inhibition": "-3.05%"}
{"compound": "COc1ccccc1CC(NC(C)=O)C(=O)NC1CCN(C(=O)Nc2ccccc2Cl)CC1", "note": "(stereo not drawn)", "inhibition": "-1.31%"}
{"compound": "CCOC(=O)CNC(=O)CSc1ccc2nnc(-c3cccnc3)n2n1", "inhibition": "-1.15%"}
{"compound": "CSc1ccc(CNCCN2CCOCC2)cc1", "inhibition": "-2.23%"}
{"compound": "CCOC(=O)c1c(NC(=O)c2cccs2)sc(C)c1C", "inhibition": "0.72%"}
{"compound": "CC1(C)OC(=O)C(=CNC(CO)C(=O)O)C(=O)O1", "note": "(stereo not drawn)", "inhibition": "-0.06%"}
{"compound": "O=C(Cc1ccc([N+](=O)[O-])cc1)N/N=C/c1ccco1", "inhibition": "3.38%"}
{"compound": "CC1(C)CCc2nc(SCc3ccccc3)c(C#N)cc2C1", "inhibition": "13.3% (active)"}
{"compound": "COc1ccc(-n2c(O)c(C=NCC(c3ccco3)N3CCCC3)c3ccccc3c2=O)cc1OC", "note": "(stereo not drawn)", "inhibition": "3.15%"}
{"compound": "CCOC(=O)c1sc(NC(=O)COc2ncnc3ccccc23)c(C(=O)OCC)c1C", "inhibition": "3.4%"}
{"compound": "COc1ccc(CC2(CO)CCN(Cc3cnn(C)c3)CC2)cc1", "inhibition": "1.94%"}
{"compound": "Cc1cccc(-c2nc3ccccc3c(=O)n2NC(=O)Cc2ccc(Cl)cc2)c1", "inhibition": "2.94%"}
{"compound": "O=C(Cn1cnc([N+](=O)[O-])n1)NCCc1ccccc1", "inhibition": "3.82%"}
{"compound": "O=C(/C=C/c1ccc(Cl)cc1)Nc1ccc(S(=O)(=O)Nc2ncccn2)cc1", "inhibition": "1.98%"}
{"compound": "CN(CC(=O)Nc1ccccc1F)CC(=O)Nc1ccccc1Br", "inhibition": "9.9% (active)"}
{"compound": "Cc1onc(C(=O)NN)c1C(=O)N1CCN(C(c2ccccc2)c2ccccc2)CC1", "inhibition": "-0.47%"}
{"compound": "CC1=NN(C(=O)c2ccc(Br)cc2)C(O)(c2ccccc2)C1", "note": "(stereo not drawn)", "inhibition": "3.11%"}
{"compound": "COC(=O)c1ccc(-n2cnc3ccccc32)nc1", "inhibition": "-2.82%"}
{"compound": "COc1cc(/C=C2/C(=O)ON=C2C)ccc1OCc1cccc(F)c1", "inhibition": "15.9% (active)"}
{"compound": "CCOC(=O)c1sc(NC(=O)c2cc(S(=O)(=O)N3CCOCC3)ccc2C)nc1C", "inhibition": "-0.38%"}
{"compound": "CC(=O)Nc1ccc(C(=O)CSc2nnc(Cc3ccccc3)o2)cc1", "inhibition": "20.1% (active)"}
{"compound": "CCOC(=O)Cn1nnnc1C", "inhibition": "-2.01%"}
{"compound": "C/C(=N\\OCC(=O)Nc1ccc(Br)cc1)c1cccs1", "inhibition": "-3.94%"}
{"compound": "COCc1c(N)c(C)nc(Cl)c1C#N", "inhibition": "-1.22%"}
{"compound": "Cc1ccc(S(=O)(=O)N2CCOCC2)cc1C(=O)OC1CCCCC1=O", "note": "(stereo not drawn)", "inhibition": "11.2% (active)"}
{"compound": "Cc1ccc(NC(=S)NCCN2CCOCC2)cc1", "inhibition": "-1.8%"}
{"compound": "Cc1ncc([N+](=O)[O-])n1CCOC(=O)c1ccc(Br)cc1", "inhibition": "10% (active)"}
{"compound": "Cc1ccc(S(=O)(=O)N2CCOCC2)cc1NC(=O)CSc1nnc(N)s1", "inhibition": "-3.38%"}
{"compound": "Cc1ccc2nc(Nc3ncc4c(n3)CC(C)(C)CC4=O)nc(C)c2c1", "inhibition": "-0.8%"}
{"compound": "CN1CCN(C(CNS(=O)(=O)c2cccs2)c2cccnc2)CC1", "note": "(stereo not drawn)", "inhibition": "-4.32%"}
{"compound": "CC(OC(=O)CCc1nc(=O)c2ccccc2n1C)C(=O)NCc1ccc2c(c1)OCO2", "note": "(stereo not drawn)", "inhibition": "2.38%"}
{"compound": "COc1cc(NC(=O)c2ccccc2NS(=O)(=O)c2ccc(Cl)s2)cc(OC)c1", "inhibition": "-0.12%"}
{"compound": "CCOc1ccc(-c2ccc(SCC(=O)N3CCOCC3)nn2)cc1", "inhibition": "-2.28%"}
{"compound": "FC(F)Oc1ccccc1NC(=S)Nc1cccc(Cl)c1Cl", "inhibition": "-10.5%"}
{"compound": "O=C1c2ccccc2C(=O)N1CCC(O)C[N+](=O)[O-]", "note": "(stereo not drawn)", "inhibition": "14.4% (active)"}
